In the library only some 7.9% were active in any assay of this set; here they are far more common.
HCMV inh: blocks human cytomegalovirus replication; AID 1259415; activity change, negative = inhibition, % at 57.5 µM; HFF cells, HCMV-luciferase reporter, 72 h; hits give low values; 4.5% of 410,000 active; in the data active means activity change below about -60%; inconclusive means no clear call, values can overlap the other calls; inactive means above about -39%
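Human foreskin fibroblasts infected with luciferase-reporter HCMV at MOI 1 PFU/cell, compounds at two doses. Luciferase measured 72 h post infection; normalized to buffer-only basal and Salinomycin (10uM) controls.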
MARV entry inh: blocks Marburg virus binding to or entry into cells | Marburg virus pseudotyped entry inhibition, cell reporter | Potency, µM (titrated, usually from 37.8 µM), most hits filed as inhibitors | 1.8% of 300,000 active | AID 540276; calls by dose curve; tested in HEK293 cells
HCV inh: HCV inhibition. Huh7.5.1 HCVcc-Cre infection, luciferase reporter, 44 h. Potency, µM (doses to about 41.8 µM), usual class: inhibitors. 3.4% of 340,000 active. AID 651820; active means well fitted inhibition curve with a large enough effect; inconclusive means small, poorly fitted or top-dose-only effect, or another doubt; inactive means no such curve, though single readings can be large or run the other way
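Luciferase read-out (15 sec integration) after a 15 min room-temperature substrate step quantifies HCVcc-Cre infection. Cells, 1,000 per well, had compound added 4 h post-plating, then virus at ~0.5 moi, and were cultured 44 h.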
Lassa entry inh: Lassa virus entry inhibition | Lassa virus pseudotype entry inhibition, cell reporter | Potency, µM (series often up to 37.9 µM), hits mostly inhibitors | 1.2% of 300,000 active | AID 540256; calls by dose curve; tested in HEK293 cells; further: nearly all actives have a fitted effect of over 50% in size
FMDV inh: antivirals against foot and mouth disease virus; FMDV antiviral cell-based qHTS; Potency, µM (doses to about 57.9 µM), hits mostly inhibitors; 1.2% of 410,000 active; AID 1159524; calls by dose curve; tested in HEK293T cells; further: read-out not given here; nearly all actives have a fitted effect of over 45% in size
Each line names hits and unclear results; the compound was inactive in the other large screens.

CC1=NN(c2ccccc2)C(=O)/C1=C/C=C/c1ccccc1	HCMV inh -69, MARV entry inh inconclusive, FMDV inh 35µM
Cc1cc(C)nc(N/N=C/C2=C(N3CCOCC3)C(=C/c3ccccc3)/CC2)n1	HCMV inh inconclusive, MARV entry inh inconclusive, HCV inh inconclusive, Lassa entry inh inconclusive, FMDV inh 28µM
CCc1ccc(NC(=O)CC2C(=O)N(c3ccc(OC)cc3)C(=O)N2Cc2cccs2)cc1 (stereo not given)	none (no result: MARV entry inh, HCV inh)
S=C(NCCCN1CCOCC1)N1CCN(c2ccccc2)CC1	HCMV inh inconclusive
O=C(O)c1ccc(Cl)c(S(=O)(=O)Nc2ccccc2Cc2ccccc2)c1	none
O=[N+]([O-])c1ccc(Oc2ccc(F)cc2)c2ccncc12	HCMV inh -68, HCV inh inconclusive, FMDV inh inconclusive
CCCCN(C)C(=O)CN1C(=O)CCn2nc(-c3cn(C)c4ccccc34)cc21	none (no result: MARV entry inh, HCV inh)
COc1cccc(OC)c1OCCCCN1CCC(Cc2ccccc2)CC1	MARV entry inh inconclusive, HCV inh 11µM, Lassa entry inh inconclusive
COCCn1c(SCC(=O)c2ccccc2)nc2c(c1=O)SC(C)C2 (stereo not given)	none (no result: FMDV inh)
CCOC(=O)N(C)c1c(CC)nc2c(OCc3ccc(Cl)cc3)cccn12	HCMV inh -89 (no result: MARV entry inh, HCV inh, Lassa entry inh)
COc1cc(OC)cc(C(=O)NC(C(=O)NCCN(C)C)C23CC4CC(CC(C4)C2)C3)c1 (stereo not given)	MARV entry inh inconclusive, HCV inh 10µM
COc1ccc(OC)c(S(=O)(=O)NCC(=O)NC2CCCc3ccccc32)c1 (stereo not given)	MARV entry inh inconclusive, HCV inh inconclusive
COc1cccc(C(=O)N2CCN(CCCc3ccccc3)CC2)c1OC	HCMV inh inconclusive, HCV inh 35µM, Lassa entry inh inconclusive, FMDV inh inconclusive
Cc1cccc(NC(=S)N2CCN(S(=O)(=O)c3cccc(F)c3)CC2)c1	MARV entry inh inconclusive, HCV inh 6.3µM
O=C(CNCC1CCCCC1)Nc1ccccc1N1CCCCC1	HCMV inh inconclusive, HCV inh 11µM, FMDV inh inconclusive
COc1ccc(Oc2ccc(/C=C/C(=O)c3cccc(OC)c3)cc2[N+](=O)[O-])cc1	HCMV inh inconclusive, MARV entry inh inconclusive, HCV inh inconclusive, Lassa entry inh inconclusive, FMDV inh 32µM
CN(C)[C@@H]1C(=O)C(C(N)=O)=C(O)[C@@]2(O)C(=O)C3=C(O)c4c(O)cccc4[C@@](C)(O)C3C[C@@H]12 (stereo not given in full)	none (no result: MARV entry inh, Lassa entry inh)
Cc1ccc(S(=O)(=O)N2CCOCC2)cc1C(=O)N1CCc2ccccc21	none
CC(=O)Nc1ccc(N2N=C(C)C(N=Nc3ccccc3)C2=O)cc1 (stereo not given)	HCMV inh -101
COC(=O)C1=C(c2ccc(-c3ccccc3)c(F)c2)C[C@@H]2CC[C@H]1N2C(=O)NCCNC(C)=O	none (no result: MARV entry inh, Lassa entry inh)
COc1ccc(N(CC(=O)NC2CCCCC2)C(=O)CCCC(=O)Nc2ccccn2)cc1	none (no result: Lassa entry inh)
CC1=NN(c2ccccc2)C(=O)/C1=C/c1cc(C)n(C2CC2)c1C	HCMV inh -68
CCOC(=O)C(=O)N(C)c1c(CC)nc2c(OCc3ccc(Cl)cc3)cccn12	none (no result: MARV entry inh, HCV inh, Lassa entry inh)
COc1cc(-c2cc(C)c3cccc(OC)c3n2)cc2c1OCCN(C(=O)CC1NC(=O)c3ccccc31)C2 (stereo not given)	none (no result: HCMV inh, MARV entry inh, HCV inh, Lassa entry inh)
CN(C)[C@@H]1C(=O)C(C(N)=O)=C(O)[C@@]2(O)C(=O)C3=C(O)c4c(O)ccc(Cl)c4[C@@](C)(O)[C@H]3C[C@@H]12	HCV inh 0.89µM, FMDV inh inconclusive (no result: MARV entry inh, Lassa entry inh)
CC(C)CC(=O)NC(=S)Nc1ccccc1N1CCCC1	none (no result: MARV entry inh, Lassa entry inh)
CCC(CC)c1nnc(NC(=O)Cc2c[nH]c3ccccc23)s1	none (no result: MARV entry inh, HCV inh, Lassa entry inh)
O=C(NC1CCCC1)C(c1cccs1)N(C(=O)c1ccco1)c1ccc2c(c1)OCCO2 (stereo not given)	HCMV inh -62, HCV inh inconclusive, Lassa entry inh inconclusive
COC[C@H]1O[C@@H]2O[C@@H]1[C@@H](C=Cc1ccccc1)C[C@H]2C	none (no result: HCMV inh, HCV inh, Lassa entry inh, FMDV inh)
O=C(N/N=C/C1=C(N2CCOCC2)C(=C\c2ccccc2)/CC1)Nc1ccccc1	HCMV inh -71, MARV entry inh inconclusive, HCV inh inconclusive
O=C(O)CCSc1nnc(COc2cccc3ccccc23)n1-c1cccc(Cl)c1	HCMV inh -99, MARV entry inh inconclusive
CCOC(=O)C1=C(C)NC(=O)N[C@H]1c1ccc2c(c1)OCO2	none (no result: HCMV inh, HCV inh, Lassa entry inh, FMDV inh)
COc1ccc(/C=N/NC(=O)c2cccnc2)cc1	none (no result: MARV entry inh, Lassa entry inh)
O=C(CNC1CCCCCC1)Nc1ccccc1N1CCCCC1	MARV entry inh inconclusive, HCV inh inconclusive, Lassa entry inh inconclusive
Cn1c(=O)n(Cc2ccc(F)cc2)c(=O)c2c1nc1n2CCCN1C1CCCCC1	HCMV inh -67, FMDV inh inconclusive
